Results as given in ChEMBL document CHEMBL1961873, “Compounds: GSK PKIS; Assays: Nanosyn kinase panel” (2012).

Columns and labels:
[1] = target: Serine/threonine-protein kinase MRCK alpha (Homo sapiens) (UniProt Q5VT25); details: at 0.1 µM
[2] = target: Serine/threonine-protein kinase MRCK alpha (Homo sapiens) (UniProt Q5VT25); details: at 1 µM
[3] = target: Serine/threonine-protein kinase MRCK beta (Homo sapiens) (UniProt Q9Y5S2); details: at 0.1 µM
[4] = target: Serine/threonine-protein kinase MRCK beta (Homo sapiens) (UniProt Q9Y5S2); details: at 1 µM
[5] = target: Ribosomal protein S6 kinase alpha-5 (Homo sapiens) (UniProt O75582); details: at 0.1 µM
[6] = target: Ribosomal protein S6 kinase alpha-5 (Homo sapiens) (UniProt O75582); details: at 1 µM
[7] = target: Ribosomal protein S6 kinase alpha-4 (Homo sapiens) (UniProt O75676); details: at 0.1 µM
[8] = target: Ribosomal protein S6 kinase alpha-4 (Homo sapiens) (UniProt O75676); details: at 1 µM
[9] = target: Ribosomal protein S6 kinase beta-1 (Homo sapiens) (UniProt P23443); details: at 0.1 µM
[10] = target: Ribosomal protein S6 kinase beta-1 (Homo sapiens) (UniProt P23443); details: at 1 µM
[11] = target: T1, 3-phosphoinositide-dependent protein kinase 1 (Homo sapiens) (UniProt O15530); details: at 0.1 µM;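 note: values are mean inhibition of PDK1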
T1 sequence (whole entry): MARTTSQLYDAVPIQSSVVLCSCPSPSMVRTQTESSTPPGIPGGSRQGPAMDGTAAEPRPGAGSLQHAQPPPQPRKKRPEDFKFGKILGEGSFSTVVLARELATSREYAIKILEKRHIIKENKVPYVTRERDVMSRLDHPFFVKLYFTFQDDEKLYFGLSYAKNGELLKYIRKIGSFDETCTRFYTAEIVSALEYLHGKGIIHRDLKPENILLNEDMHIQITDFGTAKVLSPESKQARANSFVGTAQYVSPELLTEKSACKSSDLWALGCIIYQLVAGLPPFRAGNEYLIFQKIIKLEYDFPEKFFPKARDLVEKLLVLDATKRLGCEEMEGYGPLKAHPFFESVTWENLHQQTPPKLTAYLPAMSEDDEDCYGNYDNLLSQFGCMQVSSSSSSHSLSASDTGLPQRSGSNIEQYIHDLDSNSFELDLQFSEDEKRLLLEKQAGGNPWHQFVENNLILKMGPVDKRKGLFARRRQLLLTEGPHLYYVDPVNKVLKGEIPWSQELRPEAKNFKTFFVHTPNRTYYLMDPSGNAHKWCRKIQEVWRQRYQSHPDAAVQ

[12] = target: cAMP-dependent protein kinase catalytic subunit alpha (Homo sapiens) (UniProt P17612); details: at 0.1 µM
[13] = target: cAMP-dependent protein kinase catalytic subunit alpha (Homo sapiens) (UniProt P17612); details: at 1 µM
[14] = target: Protein kinase C alpha type (Homo sapiens) (UniProt P17252); details: at 0.1 µM
[15] = target: Protein kinase C alpha type (Homo sapiens) (UniProt P17252); details: at 1 µM
[16] = target: Protein kinase C beta type (Homo sapiens) (UniProt P05771); details: at 0.1 µM
[17] = target: Protein kinase C beta type (Homo sapiens) (UniProt P05771); details: at 1 µM
[18] = target: Protein kinase C eta type (Homo sapiens) (UniProt P24723); details: at 0.1 µM
[19] = target: Protein kinase C eta type (Homo sapiens) (UniProt P24723); details: at 1 µM
[20] = target: Protein kinase C gamma type (Homo sapiens) (UniProt P05129); details: at 0.1 µM;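 note: values are mean percent inhibition of PKC gamma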

Serine/threonine-protein kinase MRCK alpha (Homo sapiens), sequence (Q5VT25 whole entry): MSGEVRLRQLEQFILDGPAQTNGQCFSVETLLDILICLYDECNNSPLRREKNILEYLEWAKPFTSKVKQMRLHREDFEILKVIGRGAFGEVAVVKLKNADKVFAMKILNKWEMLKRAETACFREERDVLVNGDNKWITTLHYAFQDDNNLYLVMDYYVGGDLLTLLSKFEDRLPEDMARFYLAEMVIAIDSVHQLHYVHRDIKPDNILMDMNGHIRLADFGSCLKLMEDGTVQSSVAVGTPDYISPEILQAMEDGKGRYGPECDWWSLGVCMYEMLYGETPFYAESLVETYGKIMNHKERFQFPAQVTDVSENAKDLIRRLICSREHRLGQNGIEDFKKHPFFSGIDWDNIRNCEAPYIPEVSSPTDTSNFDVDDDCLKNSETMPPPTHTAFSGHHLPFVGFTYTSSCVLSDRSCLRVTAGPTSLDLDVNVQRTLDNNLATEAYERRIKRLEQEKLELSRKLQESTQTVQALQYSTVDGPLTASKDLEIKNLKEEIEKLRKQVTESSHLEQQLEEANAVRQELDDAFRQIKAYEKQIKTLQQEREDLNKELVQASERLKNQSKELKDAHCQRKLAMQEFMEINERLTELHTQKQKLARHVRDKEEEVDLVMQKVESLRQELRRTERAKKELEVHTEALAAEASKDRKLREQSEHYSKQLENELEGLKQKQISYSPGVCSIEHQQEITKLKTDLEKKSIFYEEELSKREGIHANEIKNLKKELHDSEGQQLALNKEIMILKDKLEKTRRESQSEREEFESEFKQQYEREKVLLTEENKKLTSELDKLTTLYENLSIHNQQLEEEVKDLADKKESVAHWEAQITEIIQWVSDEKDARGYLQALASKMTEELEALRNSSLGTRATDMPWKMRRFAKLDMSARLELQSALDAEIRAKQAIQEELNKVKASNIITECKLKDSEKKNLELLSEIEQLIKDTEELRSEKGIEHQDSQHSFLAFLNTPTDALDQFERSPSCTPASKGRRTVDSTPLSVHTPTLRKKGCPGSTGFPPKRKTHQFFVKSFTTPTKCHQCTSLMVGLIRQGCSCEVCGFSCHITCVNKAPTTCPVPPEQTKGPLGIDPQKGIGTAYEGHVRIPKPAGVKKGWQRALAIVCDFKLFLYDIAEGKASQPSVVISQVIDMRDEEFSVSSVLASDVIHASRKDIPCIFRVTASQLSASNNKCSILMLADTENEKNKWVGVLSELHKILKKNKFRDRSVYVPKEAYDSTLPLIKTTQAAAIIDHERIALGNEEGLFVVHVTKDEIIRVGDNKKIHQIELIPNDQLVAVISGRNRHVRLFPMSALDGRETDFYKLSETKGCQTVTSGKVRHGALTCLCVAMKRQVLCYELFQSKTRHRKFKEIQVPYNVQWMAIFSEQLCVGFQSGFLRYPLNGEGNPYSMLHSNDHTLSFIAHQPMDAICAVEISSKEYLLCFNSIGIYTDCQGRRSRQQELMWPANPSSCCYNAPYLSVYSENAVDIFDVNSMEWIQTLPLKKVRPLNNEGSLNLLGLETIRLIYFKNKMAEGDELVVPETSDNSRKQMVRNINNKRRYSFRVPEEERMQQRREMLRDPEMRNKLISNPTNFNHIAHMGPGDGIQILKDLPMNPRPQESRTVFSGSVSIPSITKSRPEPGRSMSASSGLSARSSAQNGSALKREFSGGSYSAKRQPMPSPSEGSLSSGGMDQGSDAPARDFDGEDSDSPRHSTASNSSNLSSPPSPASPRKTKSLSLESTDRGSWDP
Protein kinase C beta type (Homo sapiens), sequence (P05771 2-671 limits assumed): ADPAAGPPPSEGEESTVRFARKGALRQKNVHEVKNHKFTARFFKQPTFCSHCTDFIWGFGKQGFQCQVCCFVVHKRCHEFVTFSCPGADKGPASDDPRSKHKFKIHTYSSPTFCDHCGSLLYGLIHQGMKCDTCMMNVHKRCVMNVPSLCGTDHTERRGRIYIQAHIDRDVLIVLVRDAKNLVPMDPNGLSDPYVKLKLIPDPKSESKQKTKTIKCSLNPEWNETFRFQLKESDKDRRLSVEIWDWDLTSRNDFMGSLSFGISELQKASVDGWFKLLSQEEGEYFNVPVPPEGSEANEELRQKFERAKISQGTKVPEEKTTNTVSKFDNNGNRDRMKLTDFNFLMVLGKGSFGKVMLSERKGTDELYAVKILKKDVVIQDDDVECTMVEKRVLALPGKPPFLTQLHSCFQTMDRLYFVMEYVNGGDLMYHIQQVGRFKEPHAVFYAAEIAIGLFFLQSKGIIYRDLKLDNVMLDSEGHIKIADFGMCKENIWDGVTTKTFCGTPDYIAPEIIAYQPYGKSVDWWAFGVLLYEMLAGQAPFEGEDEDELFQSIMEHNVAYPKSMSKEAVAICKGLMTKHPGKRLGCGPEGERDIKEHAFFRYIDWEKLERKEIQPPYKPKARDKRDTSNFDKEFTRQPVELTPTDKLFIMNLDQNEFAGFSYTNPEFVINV
Protein kinase C eta type (Homo sapiens), sequence (P24723 whole entry): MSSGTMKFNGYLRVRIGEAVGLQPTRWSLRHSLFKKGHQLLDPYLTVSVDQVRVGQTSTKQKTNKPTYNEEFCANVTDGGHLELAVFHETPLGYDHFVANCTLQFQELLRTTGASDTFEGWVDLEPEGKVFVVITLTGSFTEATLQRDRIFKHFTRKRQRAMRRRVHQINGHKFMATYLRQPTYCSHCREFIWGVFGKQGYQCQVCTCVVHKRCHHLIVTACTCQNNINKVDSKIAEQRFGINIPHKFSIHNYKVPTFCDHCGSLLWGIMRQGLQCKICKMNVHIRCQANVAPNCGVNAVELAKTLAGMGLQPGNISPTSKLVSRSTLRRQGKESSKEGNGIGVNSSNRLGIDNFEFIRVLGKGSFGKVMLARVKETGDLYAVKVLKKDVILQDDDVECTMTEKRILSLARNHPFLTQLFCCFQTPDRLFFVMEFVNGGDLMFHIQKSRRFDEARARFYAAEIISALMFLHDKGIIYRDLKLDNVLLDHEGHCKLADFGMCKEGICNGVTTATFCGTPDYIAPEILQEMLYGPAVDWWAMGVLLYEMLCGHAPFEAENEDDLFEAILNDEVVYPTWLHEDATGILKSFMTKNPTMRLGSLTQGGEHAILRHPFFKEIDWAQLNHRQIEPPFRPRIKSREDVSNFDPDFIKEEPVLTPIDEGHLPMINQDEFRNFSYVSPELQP
Ribosomal protein S6 kinase alpha-4 (Homo sapiens), sequence (O75676 whole entry, looked up): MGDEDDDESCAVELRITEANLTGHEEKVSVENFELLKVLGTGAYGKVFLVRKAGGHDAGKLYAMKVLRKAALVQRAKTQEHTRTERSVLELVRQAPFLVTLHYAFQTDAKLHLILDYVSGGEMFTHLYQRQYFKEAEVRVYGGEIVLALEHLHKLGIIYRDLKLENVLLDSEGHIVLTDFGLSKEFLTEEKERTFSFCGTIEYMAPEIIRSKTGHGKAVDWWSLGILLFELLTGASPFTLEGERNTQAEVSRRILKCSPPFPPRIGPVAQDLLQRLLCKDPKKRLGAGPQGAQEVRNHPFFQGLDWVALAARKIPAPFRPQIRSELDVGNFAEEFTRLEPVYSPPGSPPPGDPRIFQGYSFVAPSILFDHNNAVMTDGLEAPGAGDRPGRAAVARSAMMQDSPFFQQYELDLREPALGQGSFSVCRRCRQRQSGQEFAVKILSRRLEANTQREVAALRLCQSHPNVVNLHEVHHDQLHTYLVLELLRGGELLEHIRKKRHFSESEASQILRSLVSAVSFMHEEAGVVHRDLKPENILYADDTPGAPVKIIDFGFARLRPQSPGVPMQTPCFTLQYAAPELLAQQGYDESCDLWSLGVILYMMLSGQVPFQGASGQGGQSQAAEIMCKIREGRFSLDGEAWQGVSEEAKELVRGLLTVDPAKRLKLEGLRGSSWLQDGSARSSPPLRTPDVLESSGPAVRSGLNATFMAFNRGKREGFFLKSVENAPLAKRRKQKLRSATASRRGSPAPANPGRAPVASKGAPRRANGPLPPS
Ribosomal protein S6 kinase beta-1 (Homo sapiens), sequence (P23443 whole entry, looked up): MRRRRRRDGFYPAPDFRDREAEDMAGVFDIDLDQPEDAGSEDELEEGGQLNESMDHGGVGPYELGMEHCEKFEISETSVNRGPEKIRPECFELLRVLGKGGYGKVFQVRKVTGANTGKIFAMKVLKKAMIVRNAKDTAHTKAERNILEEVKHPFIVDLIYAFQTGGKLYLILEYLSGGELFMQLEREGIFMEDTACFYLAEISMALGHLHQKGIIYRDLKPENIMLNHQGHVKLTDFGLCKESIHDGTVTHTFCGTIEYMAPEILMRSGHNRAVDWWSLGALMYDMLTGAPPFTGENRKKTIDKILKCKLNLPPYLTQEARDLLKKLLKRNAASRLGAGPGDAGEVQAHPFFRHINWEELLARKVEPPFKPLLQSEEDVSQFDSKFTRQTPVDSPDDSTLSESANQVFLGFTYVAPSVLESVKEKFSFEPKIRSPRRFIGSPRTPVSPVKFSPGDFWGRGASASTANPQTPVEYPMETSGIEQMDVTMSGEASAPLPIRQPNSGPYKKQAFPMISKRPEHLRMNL

SMILES | inhibition [1] [%] | inhibition [2] [%] | inhibition [3] [%] | inhibition [4] [%] | inhibition [5] [%] | inhibition [6] [%] | inhibition [7] [%] | inhibition [8] [%] | inhibition [9] [%] | inhibition [10] [%] | inhibition [11] [%] | inhibition [12] [%] | inhibition [13] [%] | inhibition [14] [%] | inhibition [15] [%] | inhibition [16] [%] | inhibition [17] [%] | inhibition [18] [%] | inhibition [19] [%] | inhibition [20] [%]
CN(C)c1ccc2c(c1)/C(=C/Nc1ccc(S(N)(=O)=O)cc1)C(=O)N2 | 0.22 | 4.01 | 1.12 | 2.85 | 3.06 | 4.05 | 1.96 | 3.55 | 0.19 | 3.09 | 11.6 | 1.77 | 1.6 | 0.48 | 1.56 | 0.94 | 0.89 | 2.02 | 2.17 | 0.64
COc1cc(Nc2ncc3c(C)nc(-c4cccc(C(F)(F)F)c4)n3n2)cc(OC)c1OC | -0.66 | 4.12 | -1.16 | -0.4 | 2.79 | 5.2 | 2.89 | 8.48 | 2.17 | 5.51 | 3.64 | 2.66 | 2.72 | -0.1 | 1.99 | 0.93 | 5.54 | 6.38 | 3.64 | 2.47
CCc1nccc2c1nc(-c1nonc1N)n2CC | 0.8 | 1.36 | 0.74 | 3.39 | 6.51 | 37.7 | 2.18 | 19.5 | 10.5 | 49.6 | 0.73 | 1.21 | 4.19 | 1.25 | 2.71 | 2.42 | 20 | 4.76 | 21.1 | -1.83
CN(C)CCOc1ccc(-c2cc(-c3ccc4c(c3)CCC4=NO)c(-c3ccncc3)o2)cc1 | -0.43 | -0.33 | -0.99 | -2.76 | -1.98 | -2.88 | 0.1 | -2.21 | -1.83 | -2.77 | 0.51 | 2.75 | 21 | -0.04 | 1.32 | -1.02 | 4.4 | 0.38 | -1.11 | 0.61
O=C1NC(=O)C(c2cccc(Cl)c2)=C1Nc1ccc(Cl)c(C(=O)O)c1 | 1.43 | 4.38 | 0.15 | -0.05 | 3.03 | 2.1 | 2.51 | 2.85 | 0.51 | 1.96 | 1.28 | 2.1 | 1.05 | 0.36 | 0.21 | 0.61 | 1.11 | 3.84 | 8.96 | 4.02
O=C(Nc1ccc(Oc2ccc3[nH]c(NC(=O)c4ccccc4)nc3c2)cc1)Nc1cc(C(F)(F)F)ccc1F | -0.69 | 1 | -0.31 | -0.22 | 4.16 | 5.67 | 2.16 | 3.01 | 5.73 | 36.4 | 1.16 | 1.01 | 1.45 | 0.3 | 1.8 | 0.29 | 3.18 | 1.1 | 4.58 | 3.6
NC(=O)c1cc(-c2ccc(F)cc2)cc(-c2ccncc2)c1N | -1.04 | -1.25 | -1.54 | -2.26 | 2.2 | 1.39 | 2.03 | 2.52 | 1.5 | 2.24 | 1.54 | 1.46 | 3.06 | 0.16 | 1.21 | -1.29 | 3.15 | 3.71 | 8.19 | 0.15
NS(=O)(=O)c1ccc(Nc2cc(-c3ccc(O)c(F)c3)n[nH]2)cc1 | -0.79 | 0.17 | 0.18 | 0.15 | -1.17 | 8.77 | -0.21 | 8.93 | -2.09 | 4.29 | -2.08 | -2.2 | -0.83 | -0.97 | 0.4 | -0.01 | 0.79 | -3.29 | -5.2 | -3.75
COc1cc(N2CCN(C(C)C)CC2)ccc1Nc1nc(Nc2ccc(F)cc2C(=O)NC[C@@H](O)CO)c2cc[nH]c2n1 | -0.84 | 3.26 | -0.21 | -1.04 | 2.19 | 2.99 | 3.14 | 4.18 | 1.29 | 2.5 | -0.19 | -1.57 | 0.73 | -2.86 | -2.46 | 1.6 | 4.35 | 4.05 | 7.17 | -2.06
NCc1ccc(-n2c(-c3nonc3N)nc3cnccc32)cc1 | 43.4 | 90.6 | 59.8 | 83.5 | 54.7 | 78.7 | 20.1 | 63.3 | 21.3 | 69.9 | 2.61 | 10.4 | 56.1 | 4.7 | 41 | 29.1 | 64.5 | 47.1 | 88.4 | 4.15
CCc1cccc(CC)c1/C=C/c1cncc(C(=O)NC)c1 | 0.02 | 0.07 | 0.83 | 1.46 | 3.05 | 2.79 | 0.51 | 2.52 | 1.3 | 0.41 | 0.34 | 1.89 | 1.06 | 1.01 | 3.13 | 0.31 | 0.32 | 1.99 | -0.26 | 1.06
O=C(Nc1n[nH]c2nc(-c3ccc(O)cc3)c(Br)cc12)C1CC1 | 1.56 | 13.5 | 1.77 | 15.5 | 5.22 | 13.6 | 2.78 | 6.3 | 2.07 | 6.85 | 5.57 | 2.91 | 5.49 | 5.38 | 36.9 | 6.11 | 36.5 | 6.81 | 12.9 | 12.7
O=C(Nc1n[nH]c2cc(-c3cc(F)ccc3F)ccc12)C1CC1 | -0.78 | -3.13 | -0.23 | -0.47 | 1.91 | 1.12 | 1.8 | 3.08 | 1.01 | 1.58 | 2.95 | 2.32 | 0.93 | 0.67 | 1.99 | 0.43 | 2.04 | 2.87 | 3.93 | 2.77
COc1cccc(-n2cnc3c(N/N=C/c4ccncc4)ncnc32)c1 | 1.59 | 3.69 | 0.38 | 0.7 | -0.31 | 1.02 | 2.44 | 3.95 | -0.32 | 1.15 | 0.77 | -1.92 | 0.18 | -2.58 | -3.28 | 3.24 | 5.82 | 3.47 | 0.69 | 0.93
NS(=O)(=O)c1ccc(N/N=C2\C(=O)Nc3ccc(C(=O)NCCCn4ccnc4)cc32)cc1 | 0.3 | 7.89 | 0.34 | 5.24 | 9.46 | 11.1 | 3.85 | 13.7 | 1.91 | 8.54 | 3.57 | 2.3 | 2.8 | 0.48 | 3.66 | 0.75 | 3.15 | 3.58 | 4.66 | 3.24
Clc1ccc(CNc2nccc(-c3cnn4ncccc34)n2)cc1 | 0 | 2.46 | -1.16 | 0.3 | 6.95 | 7.87 | 1.14 | 1.71 | 1.82 | 2.04 | 2.08 | 0.38 | 1.31 | 0.92 | 4.19 | 0.26 | 1.03 | 2.3 | 7.54 | 0.4
Cc1ccc(C(=O)NC(C)C)cc1-c1ccc(C(=O)NCC2CC2)cc1 | 0.02 | -2.08 | 0.15 | 0.39 | -3.69 | -3.9 | -1.65 | -2.17 | -2.1 | -2.29 | -3.15 | -2.08 | -1.32 | -0.49 | 0.46 | -0.62 | -0.82 | -2.29 | -3.07 | -0.67
COc1ccc(C2=C(N3CCc4ccccc43)C(=O)NC2=O)cc1 | -0.56 | -0.21 | 1.1 | 0.12 | 4.26 | 3.53 | 2.26 | 3.24 | 1.91 | 3.41 | 4.19 | 1.7 | 1.99 | 1.46 | 3.07 | 1.02 | 2.88 | 2.61 | 6.52 | 4.16
CCS(=O)(=O)c1ccc(OC)c(Nc2ncc(-c3ccccc3Cl)o2)c1 | -0.23 | 1.6 | -0.41 | 0.3 | 0.87 | 3.53 | 0.38 | 1.77 | 0.04 | 2.73 | 4.14 | 1.17 | 1.75 | 0.48 | 1.87 | 0.67 | 0.07 | 0.14 | 0.6 | -2.72
Fc1ccc(-c2nc3n(c2-c2ccncc2)CCS3)cc1 | 0.18 | 2.85 | 1.28 | 3.22 | 2.74 | 3.92 | 1.65 | 5.1 | 2.08 | 2.54 | 1.88 | -0.98 | 0.45 | -2.53 | -1.43 | 0.64 | 9.28 | 4.25 | 4.84 | 2.76
CCS(=O)(=O)c1ccc(OC)c(Nc2ncc(-c3cccc(-c4ccccc4F)c3)o2)c1 | -0.09 | -0.52 | 0.66 | 1.36 | 0.09 | 1.42 | 0.74 | 1.94 | 0.15 | 1.18 | 9.34 | 0.57 | 1.3 | 1.13 | 1.66 | 0.49 | 0.3 | -1.89 | -1.48 | 0.64
N#Cc1ccc(Oc2nccc(-c3c(-c4ccc(F)cc4)ncn3C3CCNCC3)n2)cc1 | -6.56 | -3.04 | -1.06 | 0.02 | 1.54 | -0.96 | 3.03 | 1.76 | 1.84 | 2.31 | 8.47 | 2.63 | 5.75 | 0.69 | 2.61 | 1.45 | 2.93 | 6.05 | 5.43 | 1.87
COc1cc(C)c(N(C)C(=O)CN(C)C)cc1Nc1nc(Nc2cccc(F)c2C(N)=O)c2cc[nH]c2n1 | 0.58 | 0.78 | 1.08 | 1.21 | 1.09 | 0.49 | 1.07 | 2.79 | 2.18 | 1.42 | 3.26 | -0.93 | -3.21 | -3 | -2.59 | 1.6 | -0.89 | 4.46 | 1.91 | 2.63
Fc1ccc(-c2c(-c3ccncc3)nc3n2CCS3)cc1 | 1.61 | 5.14 | 2.15 | 9.93 | 3.9 | 8.14 | 4.42 | 8.86 | 0.97 | 2.52 | 2.05 | -0.65 | 13.2 | -2.65 | -2.48 | 2.56 | 15.9 | -2.42 | 7.59 | 1
c1ccc(-c2n[nH]cc2-c2ccnc(-c3ccc(OCCN4CCOCC4)cc3)c2)nc1 | 6.85 | -2.76 | 7.67 | 5.68 | 3.06 | 1.22 | 3.23 | 3.34 | 2.04 | 1.17 | 1.56 | 7.85 | 3.77 | 2.22 | 1.97 | 5.36 | 3.85 | -2.82 | -2.18 | 3.17
